Molecules are shown by their SMILES. Inconclusive results are not listed. A call without a number means that no potency is given here. Calls of active or inactive are those of the source. Unless noted, calls follow the shape of the dose curve; as a rule, active = well fitted cell-killing curve with a large enough effect in the repeat runs; inconclusive = weak or mixed curves, or effect the other way; inactive = no such curve, though single readings can be large or run the other way.

Chain of Thyrotropin receptor (Homo sapiens) (P16473 whole entry, looked up): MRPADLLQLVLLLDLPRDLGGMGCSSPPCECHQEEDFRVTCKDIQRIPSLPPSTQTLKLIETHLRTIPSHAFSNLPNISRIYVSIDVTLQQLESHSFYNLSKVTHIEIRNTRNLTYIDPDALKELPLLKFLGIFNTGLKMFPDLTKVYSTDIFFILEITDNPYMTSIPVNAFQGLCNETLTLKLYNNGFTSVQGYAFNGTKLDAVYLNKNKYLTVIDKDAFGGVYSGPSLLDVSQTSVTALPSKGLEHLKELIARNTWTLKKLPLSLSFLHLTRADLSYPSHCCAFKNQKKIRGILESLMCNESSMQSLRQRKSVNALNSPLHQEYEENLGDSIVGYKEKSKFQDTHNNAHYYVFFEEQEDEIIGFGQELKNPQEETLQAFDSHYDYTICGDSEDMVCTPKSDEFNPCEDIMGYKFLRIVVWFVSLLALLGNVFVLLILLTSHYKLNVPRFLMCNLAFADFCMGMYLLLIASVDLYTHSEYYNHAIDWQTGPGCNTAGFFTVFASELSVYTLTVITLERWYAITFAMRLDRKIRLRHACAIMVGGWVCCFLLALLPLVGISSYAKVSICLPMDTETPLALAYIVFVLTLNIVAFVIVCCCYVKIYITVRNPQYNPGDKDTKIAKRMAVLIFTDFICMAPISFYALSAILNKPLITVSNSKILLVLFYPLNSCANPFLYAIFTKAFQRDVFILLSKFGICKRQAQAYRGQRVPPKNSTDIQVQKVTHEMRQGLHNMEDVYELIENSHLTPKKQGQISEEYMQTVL

For one assay, the target named is Thyrotropin receptor (Homo sapiens) (UniProt P16473). The assay is described as follows: qHTS assay to identify small molecule antagonists of the thyroid stimulating hormone receptor (TSHR) signaling pathway (AID 1259385; calls by dose curve; also: nearly all actives have a fitted effect of over 20% in size). The settings on record: TSHR-HEK293 cAMP HTRF, TSH-stimulated antagonist mode; series mostly up to 92.4 µM. The essentials:
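TSHR-HEK293 cells were plated and held 18 h at 37C/5% CO2, then given compound plus Ro20-1724 and stimulated with TSH at 1.5 ng/mL final. After 30 min at room temperature, cAMP was detected with cAMP-d2/anti-cAMP-cryptate (1 h) by fluorescence.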
Turning to `C=CC(=O)NC(C)C`, the Potency entry is “inactive”.
Turning to `CCCCCCCCCCCCCCCC(=O)OCC`, the Potency result is “inactive”.
`CC(C)(C)C1(CCc2ccc(Cl)cc2)CO1` (centres undefined): the Potency result is “inactive”.
Still for that read-out and setting: the same measure for `CC(=O)Oc1cccc(O)c1`: “inactive”; for `CSCC[C@H](NC(=O)[C@H](Cc1c[nH]c2ccccc12)NC(=O)CCNC(=O)OC(C)(C)C)C(=O)N[C@@H](CC(=O)O)C(=O)N[C@@H](Cc1ccccc1)C(N)=O`: “inactive”.
Turning to `CC(C)(C)S`, the Potency entry is “inactive”.
On to `CC[C@H]1OC(=O)[C@H](C)[C@@H](O[C@H]2C[C@@](C)(OC)[C@@H](O)[C@H](C)O2)[C@H](C)[C@@H](O[C@@H]2O[C@H](C)C[C@H](N(C)C)[C@H]2O)[C@](C)(O)C[C@@H](C)/C(=N\OCOCCOC)[C@H](C)[C@@H](O)[C@]1(C)O`, for which the Potency entry is “inactive”.
In the case of `C=Cc1ccc(OC(C)=O)cc1`, the Potency entry is “inactive”.
Same read-out and setting: the result for `CCCCCCCC(=O)OCCCCCC` reads “inactive”; that for `CCOC(=O)N1CCC(Nc2ccc(Cl)cc2N)CC1`, “inactive”; that for `NC(=O)c1ccccc1[N+](=O)[O-]`, “inactive”.
For the molecule `O=C1[C@@H]2[C@H]3CC[C@H](C3)[C@@H]2C(=O)N1CCCCN1CCN(c2ncccn2)CC1`, the Potency result is “inactive”.
For `CCCCCCCC/C=C\CCCCCCCC(=O)OCCO`, the Potency entry was “inactive”.
The same measure, in the same setting: the result for `C1CCCCC1` reads “inactive”; that for `O=C1OC(=O)c2c(Br)c(Br)c(Br)c(Br)c21`, “inactive”.
On to `O=C(NS(=O)(=O)/C=C/c1ccccc1)c1ccc(F)cc1Cl`, for which the Potency result is “inactive”.
Same read-out and setting: the same measure for `CNc1c2c(nn1C)CCCC2`: “inactive”; for `CCCCC[C@H](O)/C=C/[C@H]1[C@H](O)CC(=O)[C@@H]1C/C=C\CCCC(=O)O`: “inactive”.
As to `CCSC(=O)N(CC)CC`, the Potency result is “inactive”.
Take `COC(C)(C)OC`: the Potency entry was “inactive”.
Still for that read-out and setting: the same measure for `c1ccc(CCCc2ccncc2)cc1`: “inactive”.
With `CCCCCCCC/C=C/C(=O)O`, the Potency entry is “inactive”.
In the case of `O=C(O)CCC(=O)c1ccc(-c2ccccc2)cc1`, the Potency result is “inactive”.
The same measure, in the same setting: the same measure for `O=C1NC(=O)c2cccc3cccc1c23`: “inactive”.
With `O=C(CCS)OCC(COC(=O)CCS)(COC(=O)CCS)COC(=O)CCS`, the Potency entry was “inactive”.
On to `Cc1ccc2c(c1)CCCN2`, for which the Potency result was “inactive”.
Turning to `CC(C)(O)CCc1ccccc1`, the Potency result is “inactive”.

Test system in a further assay: not listed separately
As to the kind of experiment: qHTS assay to identify small molecule agonists of the estrogen receptor alpha (ER-alpha) signaling pathway in the presence of an antagonist - cell viability counter screen (AID 1259386).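 Also: cells exposed to compounds for 22 h at 37 °C before the viability read; nearly all actives have a fitted effect of over 30% in size.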 Also: potency is read from the fitted curve at half-maximal effect. The following applies: VM7Luc4E2 viability, CellTiter-Fluor fluorescence, 22 h; series mostly up to 92.4 µM. The gist of the method:
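Steps: 5-day stripped-FBS culture; seed and incubate 24hr; add ICI-182,780 (10.0nM final); pin 15-point compound titration; incubate 22hr at 37C; add CellTiter-Fluor at 21hr; read fluorescence.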
As to `C=CC(=O)NC(C)C`, the Potency result was “inactive”.
With `CCCCCCCCCCCCCCCC(=O)OCC`, the Potency result is “inactive”.
With `CC(C)(C)C1(CCc2ccc(Cl)cc2)CO1` (centres undefined), the Potency result is “inactive”.
For the molecule `CC(=O)Oc1cccc(O)c1`, the Potency entry is “inactive”.
For `CSCC[C@H](NC(=O)[C@H](Cc1c[nH]c2ccccc12)NC(=O)CCNC(=O)OC(C)(C)C)C(=O)N[C@@H](CC(=O)O)C(=O)N[C@@H](Cc1ccccc1)C(N)=O`, the Potency entry is “inactive”.
Consider `O=C(Oc1ccccc1)c1ccc2ccccc2c1O`, for which the Potency result is “inactive”.
The same measure, in the same setting: the result for `CC(C)(C)S` reads “inactive”; that for `CC[C@H]1OC(=O)[C@H](C)[C@@H](O[C@H]2C[C@@](C)(OC)[C@@H](O)[C@H](C)O2)[C@H](C)[C@@H](O[C@@H]2O[C@H](C)C[C@H](N(C)C)[C@H]2O)[C@](C)(O)C[C@@H](C)/C(=N\OCOCCOC)[C@H](C)[C@@H](O)[C@]1(C)O`, 7.19 µM (active); that for `FC(F)(F)C(F)(F)C(F)(F)C(F)(F)CCI`, “inactive”.
On the same count and under the same terms, the result for `O=c1[nH]c2cc(C(F)(F)F)c(N3CCOCC3)cc2n(CP(=O)(O)O)c1=O` reads “inactive”; that for `C=Cc1ccc(OC(C)=O)cc1`, “inactive”; that for `CCCCCCCC(=O)OCCCCCC`, “inactive”.
Turning to `CCCCCCCCCCCC(=O)OCC(O)CO` (centres undefined), the Potency result is “inactive”.
`O=C(O)CCC(=O)OC[C@@H](NC(=O)C(Cl)Cl)[C@H](O)c1ccc([N+](=O)[O-])cc1`: the Potency result was “inactive”.
The same measure, in the same setting: the result for `CCOC(=O)N1CCC(Nc2ccc(Cl)cc2N)CC1` reads “inactive”; that for `NC(=O)c1ccccc1[N+](=O)[O-]`, “inactive”; that for `O=C1[C@@H]2[C@H]3CC[C@H](C3)[C@@H]2C(=O)N1CCCCN1CCN(c2ncccn2)CC1`, “inactive”.
Consider `CC(=O)C(=O)CC(C)C`, for which the Potency entry was “inactive”.
For the molecule `CCCCCCCC/C=C\CCCCCCCC(=O)OCCO`, the Potency result is “inactive”.
Take `C1CCCCC1`: the Potency entry is “inactive”.
In the case of `O=C1OC(=O)c2c(Br)c(Br)c(Br)c(Br)c21`, the Potency entry was “inactive”.
Consider `O=C(NS(=O)(=O)/C=C/c1ccccc1)c1ccc(F)cc1Cl`, for which the Potency entry is “inactive”.
Turning to `CNc1c2c(nn1C)CCCC2`, the Potency result is “inactive”.
As for `CCCCC[C@H](O)/C=C/[C@H]1[C@H](O)CC(=O)[C@@H]1C/C=C\CCCC(=O)O`, the Potency result is “inactive”.
Regarding `CCSC(=O)N(CC)CC`, the Potency result was “inactive”.
On the same count and under the same terms, the result for `COC(C)(C)OC` reads “inactive”.
As to `c1ccc(CCCc2ccncc2)cc1`, the Potency result was “inactive”.
Turning to `CCCCCCCC/C=C/C(=O)O`, the Potency entry is “inactive”.
On to `O=C(O)CCC(=O)c1ccc(-c2ccccc2)cc1`, for which the Potency entry was “inactive”.
For the molecule `CCN(CC)c1cccc(O)c1`, the Potency result was “inactive”.
On to `O=C1NC(=O)c2cccc3cccc1c23`, for which the Potency result was “inactive”.
With `CC(C)c1ccc(C(=O)N=C(N)N)cc1S(C)(=O)=O`, the Potency entry was “inactive”.
With `O=C(CCS)OCC(COC(=O)CCS)(COC(=O)CCS)COC(=O)CCS`, the Potency result is “inactive”.
As for `Cc1ccc2c(c1)CCCN2`, the Potency result is “inactive”.
As for `CC(C)(O)CCc1ccccc1`, the Potency result was “inactive”.
Same read-out and setting: the result for `Nc1cccc2c(N)cccc12` reads 48.6 µM (active); that for `CCN(CC)C(=O)/C(C#N)=C/c1cc(O)c(O)c([N+](=O)[O-])c1`, 26.6 µM (active).

(Values after PubChem BioAssay (Tox21).)
